Measurements from publication PMC5540273 (PLoS ONE, 2017).
Values joined by “and” are separate entries in the source; they are usually repeats but may differ in a detail not shown here. Identical values can stand only once. Like-named read-outs stand apart in the source and are kept apart here.

Key:
Conditions in all cases: concentration: 1 μM, replicates: in singlicate, n = 1
YANK3 = test system: T1, YANK3
T1 construct: gene STK32C

YES = test system: T2, YES
T2 construct: gene YES1

YSK1 = test system: T3, YSK1
T3 construct: gene STK25

YSK4 = test system: T4, YSK4
T4 construct: gene MAP3K19

ZAK = test system: ZAK
ZAP70 = test system: ZAP70
p38-alpha = test system: T5, p38-alpha
T5 construct: gene MAPK14

p38-beta = test system: T6, p38-beta
T6 construct: gene MAPK11

p38-delta = test system: p38-delta
p38-gamma = test system: T7, p38-gamma
T7 construct: gene MAPK12
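Further: KINOMEscan kinase panel screen.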

| Structure (SMILES) | %Inh (YANK3) | %Inh (YES) | %Inh (YSK1) | %Inh (YSK4) | %Inh (ZAK) | %Inh (ZAP70) | %Inh (p38-alpha) | %Inh (p38-beta) | %Inh (p38-delta) | %Inh (p38-gamma) | %Inh (YANK3; 1 µM) | %Inh (YES; 1 µM) | %Inh (YSK1; 1 µM) | %Inh (YSK4; 1 µM) | %Inh (ZAK; 1 µM) | %Inh (ZAP70; 1 µM) | %Inh (p38-alpha; 1 µM) | %Inh (p38-beta; 1 µM) | %Inh (p38-delta; 1 µM) | %Inh (p38-gamma; 1 µM) |
| --- | --- | --- | --- | --- | --- | --- | --- | --- | --- | --- | --- | --- | --- | --- | --- | --- | --- | --- | --- | --- |
| O=c1cc(N2CCOCC2)nc2n(Cc3cccc(Cl)c3Cl)c(C3CC3)nn12 [GSK2358994] | 0% | 9% | 0% | 0% | 12% | 10% | 0% | 8% | 4% | 23% | – | – | – | – | – | – | – | – | – | – |
| Fc1ccc(-c2ncn(CCCN3CCOCC3)c2-c2cccnc2)cc1 [SB-211743] | 0% | 0% | 0% | 22% | 0% | 0% | 0% | 0% | 0% | 48% | – | – | – | – | – | – | – | – | – | – |
| CC(C)(CN)c1nc(-c2ccc(Cl)c(O)c2)c(-c2ccncc2)[nH]1.O=C(O)C(F)(F)F [SB-477794] | – | – | – | – | – | – | – | – | – | – | 86% and 83% | 88% and 86% | 6% and 96.1% | 87% and 65% | 100% and 59% | 58% and 0% | 99.8% and 99.3% | 53% and 58% | 29% and 0% | 19% and 63% |
| CCn1cnc2c(N)ncnc21 [GW345098] | 0% | 21% | 0% | 5% | 12% | 3% | 5% | 4% | 0% | 49% | – | – | – | – | – | – | – | – | – | – |
| NS(=O)(=O)c1cccc(-c2ccc3nccc(-c4cccc(S(N)(=O)=O)c4)c3c2)c1 [GW867253] | 0% | 0% | 0% | 26% | 2% | 12% | 1% | 3% | 0% | 0% | – | – | – | – | – | – | – | – | – | – |
| COc1cc2c(cc1OCCN1CCN(C)CC1)ncc1c3ccc(C#N)cc3[nH]c21 | 35% | 3% | 0% | 89% | 0% | 0% | 0% | 1% | 7% | 35% | – | – | – | – | – | – | – | – | – | – |
| CCc1nc(-c2cccc(C)c2)c(-c2ccnc(NCc3ccccc3)c2)s1 | 19% | 0% | 6% | 0% | 11% | 0% | 99.8% | 69% | 0% | 0% | – | – | – | – | – | – | – | – | – | – |
| COc1ccc(Nc2nccc(N3CCC(NC(=O)Nc4cccc(C(C)=O)c4)C3)n2)cc1 (stereo not drawn) [GSK1379731] | 0% | 0% | 0% | 7% | 0% | 0% | 0% | 0% | 42% | 0% | – | – | – | – | – | – | – | – | – | – |
| COC(=O)Nc1nc2cc(Oc3ccc(NC(=O)Nc4cc(F)ccc4F)cc3)ccc2[nH]1.Cl [GW701424] | 0% | 11% | 13% | 53% | 98.8% | 71% | 37% | 0% | 29% | 13% | – | – | – | – | – | – | – | – | – | – |
| COc1ccc(CNC(=O)NC2CCN(c3ccnc(Nc4ccc(OC)cc4)n3)C2)cc1 (stereo not drawn) [GSK1379727] | 8% | 3% | 0% | 36% | 0% | 0% | 11% | 0% | 8% | 45% | – | – | – | – | – | – | – | – | – | – |
| COc1ccc(S(=O)(=O)NC2CCN(c3cc(C)nc(Nc4cccc(C#N)c4)n3)CC2)cc1.O=C(O)C(F)(F)F [GSK1653539] | 0% | 4% | 20% | 0% | 0% | 0% | 9% | 0% | 28% | 0% | – | – | – | – | – | – | – | – | – | – |
| Cc1cccc(-c2nc(-c3ccc(S(C)(=O)=O)cc3)sc2-c2ccncc2)c1 | 23% | 0% | 18% | 9% | 30% | 0% | 92.4% | 0% | 19% | 12% | – | – | – | – | – | – | – | – | – | – |
| Nc1nc(-c2ccc3c(N)n[nH]c3c2)cc(N2CCCC2)n1 [GSK2227430] | 0% | 0% | 9% | 36% | 0% | 0% | 0% | 0% | 25% | 0% | – | – | – | – | – | – | – | – | – | – |
| Cc1cccc(Cn2ccn3c(=O)cc(N4CCOCC4)nc23)c1 [GSK2297542] | 16% | 19% | 17% | 12% | 17% | 0% | 27% | 0% | 36% | 51% | – | – | – | – | – | – | – | – | – | – |
| Cc1ccc(C(=O)NCC(N)=O)cc1-n1c(C)cc(OCc2ccc(F)cc2F)c(Br)c1=O | 6% | 16% | 0% | 0% | 24% | 0% | 100% | 100% | 18% | 8% | – | – | – | – | – | – | – | – | – | – |
| NCC(NC(=O)c1cc(-c2cn[nH]c2)c(-c2ccnc3[nH]ccc23)s1)c1ccccc1.O=C(O)C(F)(F)F.O=C(O)C(F)(F)F (stereo not drawn) [GSK1325775] | 8% | 0% | 24% | 99.8% | 4% | 0% | 10% | 0% | 10% | 27% | – | – | – | – | – | – | – | – | – | – |
| CC(C)Oc1ccc2c(-c3ccnc(Nc4ccc(N5CCN(C)CC5)cc4)n3)cnn2n1 [GW696155] | 0% | 54% | 71% | 99.8% | 0% | 65% | 17% | 0% | 72% | 62% | – | – | – | – | – | – | – | – | – | – |

| Structure (SMILES) | %Inh (YANK3) | %Inh (YES) | %Inh (YSK1) | %Inh (YSK4) | %Inh (ZAK) | %Inh (ZAP70) | %Inh (p38-alpha) | %Inh (p38-beta) | %Inh (p38-delta) | %Inh (p38-gamma) | %Inh (YANK3; 1 µM) | %Inh (YES; 1 µM) | %Inh (YSK1; 1 µM) | %Inh (YSK4; 1 µM) | %Inh (ZAK; 1 µM) | %Inh (ZAP70; 1 µM) | %Inh (p38-alpha; 1 µM) | %Inh (p38-beta; 1 µM) | %Inh (p38-delta; 1 µM) | %Inh (p38-gamma; 1 µM) |
| --- | --- | --- | --- | --- | --- | --- | --- | --- | --- | --- | --- | --- | --- | --- | --- | --- | --- | --- | --- | --- |
| Cc1cccc(-c2nc(Nc3ccc4ncsc4c3)c3ccccc3n2)n1 [GW867588] | 29% | 0% | 0% | 11% | 0% | 10% | 0% | 0% | 0% | 0% | – | – | – | – | – | – | – | – | – | – |
| Cn1ccc2ncnc(Oc3ccc(NC(=O)Nc4ccncc4)c(Cl)c3)c21 | 9% | 0% | 3% | 0% | 0% | 7% | 0% | 18% | 4% | 8% | – | – | – | – | – | – | – | – | – | – |
| CCc1ccnc(/C=C/c2n[nH]c3cc(Sc4ccccc4C(=O)NC)ccc23)c1 | 0% | 4% | 0% | 60% | 37% | 20% | 0% | 0% | 7% | 7% | – | – | – | – | – | – | – | – | – | – |
| CN(C(=O)c1ccc(-c2cc(-c3c[nH]nc3-c3ccccn3)ccn2)cc1)C1CCOCC1 [GW810083] | 0% | 0% | 0% | 0% | 18% | 13% | 10% | 3% | 5% | 0% | – | – | – | – | – | – | – | – | – | – |
| CN(C1=C(c2ccccc2)C(=O)NC1=O)c1ccccc1 [SB-334860] | 17% | 17% | 21% | 9% | 79% | 0% | 0% | 5% | 22% | 5% | – | – | – | – | – | – | – | – | – | – |
| CN1c2ccc(NCc3ccc(F)cc3)cc2-c2c(cnn2C)S1(=O)=O | 0% | 0% | 0% | 8% | 0% | 0% | 0% | 0% | 13% | 0% | – | – | – | – | – | – | – | – | – | – |
| Cc1nnc(-c2ccc(C)c(-c3ccc(C(=O)Nc4ccc(NS(C)(=O)=O)cc4)cc3)c2)o1 [GW702865] | 17% | 11% | 0% | 0% | 0% | 15% | 99.7% | 70% | 17% | 0% | – | – | – | – | – | – | – | – | – | – |
| O=C(NOCC1CC1)c1ccc(F)c(F)c1Nc1ccc(I)cc1Cl | 0% | 0% | 0% | 0% | 0% | 0% | 0% | 19% | 0% | 0% | – | – | – | – | – | – | – | – | – | – |
| Cl.Nc1ncnc2occ(-c3ccc(NC(=O)Nc4cc(C(F)(F)F)ccc4F)cc3)c12 [SB-707548] | 7% | 60% | 50% | 99.9% | 42% | 19% | 86% | 63% | 93.4% | 96.8% | – | – | – | – | – | – | – | – | – | – |
| O=C(NCCCN1CCOCC1)c1cccc(Nc2nccc(Nc3ccc(Oc4ccccc4)cc3)n2)c1 [GW663929] | 1% | 84% | 22% | 26% | 47% | 6% | 11% | 0% | 18% | 0% | – | – | – | – | – | – | – | – | – | – |
| O=C(NCCNc1ccnc(Nc2ccc(F)cc2)n1)Nc1ccccc1F [GSK1379880] | 0% | 9% | 0% | 26% | 0% | 0% | 0% | 0% | 52% | 0% | – | – | – | – | – | – | – | – | – | – |
| COc1cc2ncn(-c3cc(OCc4sccc4Cl)c(C(N)=O)s3)c2cc1OC [GSK448459] | 0% | 6% | 0% | 89% | 0% | 0% | 0% | 0% | 23% | 0% | – | – | – | – | – | – | – | – | – | – |
| O=c1cc(N2CCOCC2)nc2n(Cc3cccc(F)c3)ccn12 [GSK2297430] | 22% | 16% | 0% | 33% | 0% | 0% | 43% | 0% | 22% | 0% | – | – | – | – | – | – | – | – | – | – |
| c1ccc(-c2cc(-c3c[nH]nc3-c3ccccn3)ccn2)cc1 [GW576604] | 0% | 0% | 0% | 13% | 16% | 0% | 47% | 0% | 40% | 0% | – | – | – | – | – | – | – | – | – | – |
| Cc1cn2c(=O)cc(N3CCOCC3)nc2n1Cc1cccc(Cl)c1Cl [GSK2334006] | 34% | 21% | 0% | 75% | 6% | 6% | 46% | 16% | 22% | 0% | – | – | – | – | – | – | – | – | – | – |
| COc1ccc(Nc2nccc(N3CCC(NC(=O)Nc4cc(C)ccc4C)C3)n2)cc1 (stereo not drawn) [GSK1379741] | 8% | 13% | 0% | 19% | 5% | 0% | 0% | 0% | 47% | 0% | – | – | – | – | – | – | – | – | – | – |
